Bioassay records (PubChem BioAssay)
FBW7 act – activators of human E3 ligase FBW7 | normalized activity (activation), % at 26.1 µM | AlphaScreen FBW7–phospho-cyclin E peptide binding, activator screen | Q969H0 | 0.13% of 650,000 active; in the data active = normalized activity above about 1.9%;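 also: purified mutant Fbw7 with reduced substrate affinity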
Target sequence (Q969H0 whole entry, looked up): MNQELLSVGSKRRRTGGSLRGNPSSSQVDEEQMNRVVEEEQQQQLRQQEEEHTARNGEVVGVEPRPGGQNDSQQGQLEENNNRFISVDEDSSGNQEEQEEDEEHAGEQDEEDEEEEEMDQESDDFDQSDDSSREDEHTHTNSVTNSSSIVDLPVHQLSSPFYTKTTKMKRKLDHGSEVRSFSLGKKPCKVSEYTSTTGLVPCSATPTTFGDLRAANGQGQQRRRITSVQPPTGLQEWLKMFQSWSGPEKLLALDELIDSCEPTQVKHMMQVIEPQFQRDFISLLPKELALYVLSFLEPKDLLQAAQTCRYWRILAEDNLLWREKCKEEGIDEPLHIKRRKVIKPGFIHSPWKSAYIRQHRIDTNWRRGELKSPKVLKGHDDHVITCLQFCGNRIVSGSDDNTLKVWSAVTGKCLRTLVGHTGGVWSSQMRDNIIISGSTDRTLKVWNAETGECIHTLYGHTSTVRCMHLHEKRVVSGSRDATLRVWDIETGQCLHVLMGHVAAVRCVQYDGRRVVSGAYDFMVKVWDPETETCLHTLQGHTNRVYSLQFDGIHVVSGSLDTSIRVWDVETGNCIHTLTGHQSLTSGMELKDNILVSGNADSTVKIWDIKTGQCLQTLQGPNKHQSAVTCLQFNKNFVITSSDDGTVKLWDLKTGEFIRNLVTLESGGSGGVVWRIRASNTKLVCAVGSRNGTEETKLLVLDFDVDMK
TEAD-YAP inh – TEAD-YAP interaction inhibition; HEK-TIYL cells, TEAD-Gal4/YAP UAS-luciferase luminescence; inhibition, % at 9.12 µM; 1.4% of 640,000 active; AID 1259422; in the data active = inhibition above about 32%;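 also: 0% = median of test compound wells and 100% = reference inhibitor wells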
MITF inh – inhibitors of human MITF; O75030; AlphaScreen MITF homodimerization, bead proximity signal; inhibition, % at 2.6 µM; 0.91% of 650,000 active; AID 1259374; in the data active = inhibition above about 50%;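 also: 0% = vehicle wells with protein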
GPR151 activ – activators of human GPR151 | Q8TDV0 | 1% of 650,000 active | activation, % at 11.2 µM | PathHunter beta-arrestin GPR151 cells, luminescence; in the data active = activation above about 4.9%;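 also: 0% = median of compound wells and 100% = cells with positive control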
* hit, by the source's call. The list is not random: actives were taken first. Their share in the collection is about 3.4%.

SMILES | FBW7 act | TEAD-YAP inh | MITF inh | GPR151 activ
COc1cccc(C2CC(c3ccc(OC)c(OC)c3)=NN2S(C)(=O)=O)c1 (stereo not drawn) | 0 | -69 | 0 | 0
COc1ccc(C2=Nn3c(nnc3-c3ccc(OC)cc3)SC2)cc1 | 0 | 49* | 0 | 1
Cc1cc(/C=C2\SC(=Nc3ccccc3)N(C3CCCC3)C2=O)c(C)n1-c1ccc(Cl)cc1 | 0 | 0 | 14 | 0
COc1ccc(OCC(O)Cn2c(Br)nc3c2c(=O)n(C)c(=O)n3C)cc1 (stereo not drawn) | 0 | 13 | -9 | -1
OCCNc1c2ccccc2nc2ccccc12 | 0 | 71* | 3 | 0
O=C(Nc1ccc(-c2cn3ccsc3n2)cc1)c1cccnc1Cl | 1 | 46* | 10 | -1
Cc1cccc(Oc2nc3ccccn3c(=O)c2/C=C(\C#N)C(=O)N2CCOCC2)c1C | 1 | 42* | 18 | -1
CC(C)NC(CC(=O)Nc1ccccc1Cl)C(=O)O (stereo not drawn) | 0 | -2 | 5 | 0
CCOc1ccc(NC(=O)c2ccc(F)c(S(=O)(=O)N3CCCC3)c2)cc1 | 0 | 37* | 28 | 0
CCOc1cccc(C(Nc2cccc(C)n2)c2ccc3ccc(C)nc3c2O)c1 (stereo not drawn) | 0 | -2 | 9 | -1
CC(C)n1cnc2c(NCc3nc4ccccc4[nH]3)nc(N3CCOCC3)nc21 | 0 | 79* | -2 | -1
O=C(Nc1nnc(-c2ccc([N+](=O)[O-])cc2)s1)c1ccc(Br)cc1 | 0 | 1 | 9 | 1
Cc1nc2sccn2c1-c1csc(Nc2ccc(Br)cc2)n1 | 0 | 49* | -6 | 0
CCC/C=N/NC(=O)c1ccc(O)cc1 | 0 | -18 | 10 | -1
Cc1ccc(S(=O)(=O)NCc2ccncc2)cc1 | 0 | 41* | 1 | 0
COc1ccc(C2CC(=O)C3=C(C2)NC(C)=C(C(=O)OC2CCCC2)C3c2ccccc2F)cc1OC (stereo not drawn) | 0 | 48* | -16 | -1
COc1cc(Br)ccc1OCC(=O)N/N=C/c1ccc(Cl)cc1 | 0 | 10 | 13 | 0
COc1cc(/C=N/NC(=O)c2ccco2)ccc1OCc1ccc([N+](=O)[O-])cc1 | 1 | -71 | 31 | -1
COc1cccc(NC(=O)Cn2cc(C(C)=O)c3ccccc32)c1 | 0 | 48* | 3 | 2
CC(=O)c1cccc(NC(=O)COC(=O)c2ccc(Cl)c(N)c2)c1 | 0 | -3 | -3 | 0
O=C(NCCc1ccccc1)c1ccc(OC2CCN(C(=O)c3cnsn3)CC2)cc1 | 0 | 0 | 9 | 0
O=c1[nH]c(=O)n(-c2ccc(I)cc2)c(O)c1/C=C1\C=CC=N1 | 0 | -1 | -12 | -1
O=C(Nc1cccc(NC(=O)c2ccccc2F)c1)c1ccccc1F | 0 | -8 | 13 | 1
CCOc1ccc(Nc2nc(NCc3ccccc3)c3ccccc3n2)cc1 | 0 | 33* | 1 | 3
Cc1ccn2c(-c3csc(Nc4cccc(O)c4)n3)c(C)nc2c1 | 0 | 49* | 4 | 0
SMILES | FBW7 act | TEAD-YAP inh | MITF inh | GPR151 activ
Cc1ccc2c(c1)-c1c(cnn1CC(=O)NCCc1c[nH]c3ccccc13)CO2 | 0 | -2 | -13 | 0
Clc1cccc(-c2cnn3c(NCc4ccco4)ccnc23)c1 | 2.0* | 18 | 11 | -2
CCc1ccc(/C=C2\SC(=S)N(CC(=O)N3CCN(C)CC3)C2=O)cc1 | 0 | 12 | -2 | -1
COCC(C)n1c(C)cc(C(=O)COC(=O)c2n[nH]c3ccccc23)c1C (stereo not drawn) | 0 | 88* | 18 | -2
Cc1ccc(O)c2ncccc12 | 0 | -11 | 0 | -1
COc1ccc2cc(C(=O)CBr)ccc2c1 | 0 | 2 | 16 | 5
S=C(NCc1ccccc1)N/N=C/c1ccccn1 | 0 | 89* | 52* | -1
CCc1cc(-c2onc(C)c2-c2ccc(OC)cc2)c(O)cc1OC | 0 | 45* | 16 | 0
CC1CCCC(C)N1CC(O)COc1ccc([N+](=O)[O-])cc1 (stereo not drawn) | 0 | 11 | 5 | 0
CN1C(=O)/C(=C/c2cnn(-c3ccccc3)c2)C(=O)N(c2ccccc2)C1=S | 0 | -5 | 19 | -1
CCc1ccc(Nc2c(-c3ccccc3)c(=O)c2=O)cc1 | 0 | 56* | 0 | -1
CC(C)C(=O)N1CCN(c2ccc(NC(=O)COc3ccccc3[N+](=O)[O-])cc2)CC1 | 0 | 50* | 9 | 0
Cc1cccc(N(C)c2ccnc3c(-c4ccc(N)cc4)cnn23)c1 | 0 | 56* | 18 | 0
COc1ccc(Oc2nc(C)cc(C)n2)cc1 | 1 | -10 | 4 | -2
COc1ccc(/C=C/c2nc3ccccc3c(=O)[nH]2)cc1O | 0 | 44* | 6 | -9
CCc1ccc(C(=O)Nc2nc3ccccc3s2)cc1 | 0 | 50* | -2 | -5
COCCNC(=O)CCCc1nc(-c2ccc(Cl)cc2)no1 | 0 | 9 | 1 | 2
COc1ccccc1C(=O)NNC(=O)c1ccccn1 | -2 | 41* | 45 | -2
NC(=O)c1ccccc1Nc1cc(Oc2ccc(N3CCNCC3)cc2)ncc1C(F)(F)F | 1 | 3 | -13 | -2
CC12CCCCC1C2C(=O)N/N=C/c1cc(Br)c(O)cc1O (stereo not drawn) | -1 | 25 | 17 | 0
CC1CCc2c(sc3ncn4c(=O)n(CC(=O)NC5CC5)nc4c23)C1 (stereo not drawn) | 0 | -4 | 8 | -2
CC(=O)[C@]1(O)Cc2c(O)c3c(c(O)c2[C@@H](O[C@H]2C[C@H](N)[C@H](O)[C@H](C)O2)C1)C(=O)c1ccccc1C3=O | 0 | -33 | 12 | 1
CCOc1cc(/C=N/NC(=O)C(=O)N/N=C/c2ccc(O)c(OCC)c2)ccc1O | 0 | 4 | -1 | 1
CCOC(=O)CC(NC(=O)Cn1ncc2c(=O)oc3ccc(C)cc3c21)c1cccs1 (stereo not drawn) | 0 | -4 | -8 | 0
COc1ccc(CNC(=O)c2c(C)[nH]c(C(C)=O)c2C)cc1 | 0 | 58* | 11 | 0
SMILES | FBW7 act | TEAD-YAP inh | MITF inh | GPR151 activ
COc1ccc(NC(=O)c2ccc(N3C(=O)c4cccc([N+](=O)[O-])c4C3=O)cc2)cc1 | 1 | -1 | 17 | 0
N/C(=N\N=C/c1ccc(O)cc1)c1ccccn1 | -1 | 93* | 29 | -7
Cc1cccc(N2CCN(C(=O)c3cccc(N4CCCC4=O)c3)C(C)C2)c1 (stereo not drawn) | 0 | 58* | 2 | -1
O=C(N/N=C\c1ccc(O)cc1O)c1cnccn1 | -1 | -6 | 79* | -1
CC(C)(C)c1ccc(C(=O)Nc2ccc3c(c2)CN(C(=O)c2ccco2)CC3)cc1 | 0 | 86* | 7 | 2
COc1cc(/C=N\Nc2ccc([N+](=O)[O-])cn2)c(Br)cc1O | 20* | 8 | -3 | 2
Cc1ccc(-c2ncn(-c3ccc(Nc4nccc(-c5ccc(S(C)(=O)=O)c(N6CCCC(O)C6)c5)n4)cc3)n2)cn1 (stereo not drawn) | 0 | 38* | 12 | 1
O=C(COc1ccccc1)NC(=S)Nc1ccc(Cl)cn1 | 0 | -3 | 9 | 3
CCc1ccc(S(=O)(=O)N2CCCCC2)cc1 | -1 | -9 | -7 | 4
